Reference: PubChem BioAssay AID463082 (The Scripps Research Institute Molecular Screening Center, 2010)
About 4,900 (1.5%) of roughly 330,000 compounds were called active. The sample as a whole holds a higher share of actives than the screen did. A number with no mark means an inactive call.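 The calls were made as follows: active = inhibition above the mean inhibition across the screen plus 3 SD (cut at about 25% in these data); inactive = the rest.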

Each compound was assayed against Platelet-activating factor acetylhydrolase (Homo sapiens) (UniProt Q13093) (assay: pPAFAH enzyme inhibitors, primary screen, biochemical, fluorescence polarization, human (AID 463082;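 also: inhibitors block binding of the rhodamine activity-based probe so polarization drops; 0% = enzyme with DMSO and 100% = wells lacking pPAFAH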)). Settings: recombinant pPAFAH, FP-rhodamine probe fluorescence polarization; at 3.39 µM; stronger effect = higher value.
Chain of Platelet-activating factor acetylhydrolase (Homo sapiens) (Q13093 whole entry, looked up): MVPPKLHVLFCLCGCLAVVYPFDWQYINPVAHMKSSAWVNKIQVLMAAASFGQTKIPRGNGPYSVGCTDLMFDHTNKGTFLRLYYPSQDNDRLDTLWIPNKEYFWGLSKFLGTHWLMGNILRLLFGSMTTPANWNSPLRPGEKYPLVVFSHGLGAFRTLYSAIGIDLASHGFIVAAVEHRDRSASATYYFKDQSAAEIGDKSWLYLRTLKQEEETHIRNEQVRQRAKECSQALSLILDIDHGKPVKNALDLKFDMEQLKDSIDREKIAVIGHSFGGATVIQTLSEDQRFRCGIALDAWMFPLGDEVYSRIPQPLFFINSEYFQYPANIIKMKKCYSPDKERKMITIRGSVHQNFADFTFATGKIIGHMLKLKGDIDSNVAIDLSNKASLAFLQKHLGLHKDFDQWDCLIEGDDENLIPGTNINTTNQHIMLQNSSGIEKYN

Row | Structure (SMILES) | inhibition
1 | CN(c1ccccc1)c1ccc(/C=c2\s/c(=C(/C#N)C(=O)C(C)(C)C)n(Cc3ccco3)c2=O)cc1 | -0.46%
2 | C=C(C)COc1ccc(-c2n[nH]c(C)c2-c2ccccc2)c(O)c1 | 13.4%
3 | Cc1ccc(C(=O)Nc2ccc3c(c2)OCO3)cc1S(=O)(=O)N1CCCCC1 | 14.5%
4 | CC1=C(/C=C/C(C)=C/C=C/C(C)=C/C=C/C=C(C)/C=C/C=C(C)/C=C/C2=C(C)CCCC2(C)C)C(C)(C)CCC1 | 18.3%
5 | Cc1ccccc1NC(=O)c1cc(S(=O)(=O)Nc2cccc(C(=O)O)c2)ccc1Cl | 2.58%
6 | O=C(CN1C(=O)NC2(CCOc3ccccc32)C1=O)Nc1cccc([N+](=O)[O-])c1 (configuration not stated) | 0.7%
7 | O=C(COC(=O)c1ccco1)NCc1ccc(Cl)cc1 | 0.66%
8 | O=C(N/N=C\c1cccnc1)c1cc(-c2ccccc2)nc2c(Cl)cccc12 | -1.21%
9 | Cc1ccccc1Nc1nnc(SCC(=O)c2cc3ccccc3o2)s1 | 2.17%
10 | CCC(=O)c1ccc(OCC(=O)Nc2ccc(N3CCCCC3)cc2)cc1 | 3.34%
11 | Cc1cc(=O)[nH]c(SCc2ccc(Cl)cc2)n1 | -2.26%
12 | COc1cc(CNC2CCCC2)c(Br)cc1OCc1ccccc1 | 1.42%
13 | O=C(CNC(=O)c1cc(=O)[nH]c2ccccc12)Nc1ccc(F)c(F)c1 | 0.37%
14 | O=C(CN1C(=O)/C(=C\c2ccccc2F)SC1=S)Nc1nc2ccccc2s1 | 7.09%
15 | CCOc1ccc(S(=O)(=O)NCCC(=O)NCC2CCCO2)cc1 (configuration not stated) | -0.87%
16 | Cc1cccc(CCNS(=O)(=O)c2ccc(S(=O)(=O)NC3CCCC3)cc2)c1 | 27.3% (active)
17 | COCC(C)NC(=O)c1ccc(-n2nc(C(F)(F)F)cc2-c2cccs2)cc1 (configuration not stated) | 35.9% (active)
18 | CC(C)CC(=O)Nc1cc(C(F)(F)F)ccc1N1CCOCC1 | -1.9%
19 | Cc1ccc(C(=O)N/C(=C\c2ccco2)C(=O)NC2CCS(=O)(=O)C2)cc1 (configuration not stated) | -1.45%
20 | CCc1cccc2c(=O)c(C(=O)NCCCOC)c[nH]c12 | 3.69%
21 | O=C1C(=O)N(CCCO)C(c2ccccc2)/C1=C(\O)c1ccc(Br)cc1 (configuration not stated) | 2.67%
22 | CC1=C/C(=N\OS(=O)(=O)c2ccccc2)C=CC1=O | 0.71%
23 | C=CCn1c(=S)[nH]c2nc3c(cc2c1=O)COC(C)(C)C3 | -1.93%

Row | Structure (SMILES) | inhibition
24 | O=S(=O)(Oc1ccccc1C(=S)N1CCOCC1)c1ccc(Cl)cc1 | 4.58%
25 | CC(Oc1ccc(Br)cc1)C(=O)NCC(c1ccco1)N1CCCCC1 (configuration not stated) | 1.84%
26 | C=CCn1c(Oc2ccc(C(=O)OC)cc2)nc2c1c(=O)n(C)c(=O)n2C | -2.33%
27 | O=C(Nc1ccc(-c2csc(Nc3cccc(C(F)(F)F)c3)n2)cc1)c1cccc(C(F)(F)F)c1 | 28.4% (active)
28 | O=C(Nc1ccc(C(F)(F)F)cc1)c1cccc(-n2cnnn2)c1 | -6.56%
29 | COC(=O)c1cc(S(=O)(=O)N2CCN(c3cc(C)ccc3C)CC2)c[nH]1 | -4.07%
30 | O=C(NCCN1CCOCC1)c1cccc(S(=O)(=O)Nc2ccc(F)cc2)c1 | 22.9%
31 | Cc1cc(C(=O)CSc2nc(N)cc(=O)[nH]2)c(C)n1-c1cccc(F)c1 | 56.4% (active)
32 | COc1ccc(C(=O)Nc2cc(C)c(NC(=O)c3ccccc3OC)cn2)cc1 | 2.94%
33 | O=C(NOCc1ccccc1)c1cccc([N+](=O)[O-])c1 | 7.75%
34 | Cc1cc(C(=O)N/N=C/c2ccc(O)c([N+](=O)[O-])c2)c(C)n1-c1ccc(F)cc1 | 33.4% (active)
35 | CCN(CCCNC(=O)C1CCN(S(=O)(=O)c2cnc[nH]2)CC1)c1ccccc1 | -2.66%
36 | N#CCc1c(C#N)c(N)nc(N2CCCC2)c1C#N | -3.2%
37 | COc1ccc(/C=C/C(=O)c2cc(Br)ccc(=O)c2O)cc1 | 40.7% (active)
38 | CN(C)S(=O)(=O)N1CCC(Oc2cccc(C(=O)NCCCC3CCCC3)c2)CC1 | 3.19%
39 | CC(C)(C)NC(=O)NC(=O)COC(=O)CCC1CCCCC1 | 29.9% (active)
40 | S=c1nccc(-c2cc(Cl)sc2Cl)[nH]1 | 4.56%
41 | CN(C)c1ccc(N/C=C/C(=O)C(F)(F)F)cc1 | 42.4% (active)
42 | O=S(=O)(c1ccc(NC(=S)NN=C(C2CC2)C2CC2)cc1)N1CCOCC1 | 15%
43 | Cc1nn(CC(=O)N/N=C/c2ccc(F)cc2)c(C)c1[N+](=O)[O-] | -6.43%
44 | CCOc1ccccc1NC(=O)CCc1nnc2ccc(NCc3ccco3)nn12 | 6.27%
45 | COc1cc2ccccc2cc1C(=O)Nc1ccc(N2CCOCC2)cc1 | 11.2%
46 | O=C(Nc1nc(-c2ccco2)c(-c2ccco2)s1)c1ccco1 | 43% (active)

Row | Structure (SMILES) | inhibition
47 | CC(C)(C)OC(=O)NCCCC1=CC2=CC(=O)C(C)(OC(=O)c3ccco3)C(=O)C2=CO1 (configuration not stated) | 33.5% (active)
48 | Cc1ccsc1C(=O)NNC(=O)COc1ccc(Br)cc1 | 5.73%
49 | COCCn1c(=O)[nH]c(=O)c2cc(C(=O)c3cc(OC)ccc3O)cnc21 | -1.8%
50 | COc1ccc(-c2cc(=O)oc3cc(OCC(=O)N(C)C4CCS(=O)(=O)C4)ccc23)cc1 (configuration not stated) | 2.24%
51 | CCCCN1C(=O)C(=O)N(CC(=O)Nc2cccc(C(C)=O)c2)C1=O | -0.13%
52 | CCOc1ccc(N(C)S(=O)(=O)c2cnc[nH]2)cc1 | 4.67%
53 | C=CCN(Cc1nc(-c2cc(OC)c3c(c2)OCO3)oc1C)C1CCS(=O)(=O)C1 (configuration not stated) | 30.4% (active)
54 | CCCCN1C(=O)/C(=C/C=C2/C=Cc3ccccc3N2CC)SC1=S | -3.21%
55 | CC(=O)N1c2ccc(S(=O)(=O)NCCC(=O)N(C)C3CCCCC3)cc2CC1C (configuration not stated) | 1.62%
56 | CCc1cccc(C)c1NC(=O)COC(=O)CC1CCCC1 | 31.2% (active)
57 | COc1nc(Oc2ccc(=O)n(C)n2)nc(N(C)C)n1 | 1.86%
58 | O=C(N[C@@H]1C/C=C\C[C@@H](CC(=O)N(CCO)Cc2ccccc2)C(=O)N[C@H](Cc2ccccc2)COC1=O)OCC1c2ccccc2-c2ccccc21 | 7.18%
59 | Cc1ccccc1OCC(=O)NNC(=O)c1cc(S(=O)(=O)N(C)C)ccc1N1CCCC1 | -0.66%
60 | COc1cccc(CNc2nc(C(F)(F)F)nc3ccccc23)c1 | 2.55%
61 | Cc1ccc(C(=O)CN2C(=O)NC3(CCc4ccccc43)C2=O)c(C)c1 (configuration not stated) | -8.87%
62 | O=C(Nc1ccc(OC(F)(F)F)cc1)c1ccc2c(c1)no[n+]2[O-] | 25.4% (active)
63 | Nc1ccc2nc3c(=O)[nH]c(=S)[nH]c3nc2c1 | 47.8% (active)
64 | Cc1cccc(COc2ccccc2/C=N/Nc2ccc([N+](=O)[O-])cc2)c1 | 18%
65 | CC(C)C[C@H](NC(=O)N1CCn2c1nc1ccccc12)C(=O)NC1CC1 | 1.86%
66 | O=C(Nc1ccc(F)c([N+](=O)[O-])c1)C1CCCO1 (configuration not stated) | -1.09%
67 | COc1ccc(S(=O)(=O)N(C)C[C@@H]2Oc3ccc(NC(=O)Nc4c(C)noc4C)cc3C(=O)N([C@H](C)CO)C[C@@H]2C)cc1 | 1.97%
68 | Cc1cc(C)cc(N(CC(=O)NC2CCCC2)C(=O)CCC(=O)Nc2nccs2)c1 | 1.33%
69 | Cc1ccc(/C=N/NC(=O)c2cc3ccccc3cc2O)o1 | 57.2% (active)

Row | Structure (SMILES) | inhibition
70 | COc1cccc(/C=N/Nc2ccc(Cl)nn2)c1 | -0.67%
71 | O=C(COC(=O)c1ccc(S(=O)(=O)N2CCc3ccccc3C2)cc1)NC(=O)NCc1ccco1 | -5.65%
72 | Cc1cccc(NS(=O)(=O)c2ccc(C)c(C(N)=O)c2)c1 | 9.98%
73 | COc1cccc(/C=C2\Sc3ccc(C(=O)NCC4CCCO4)cc3N(C)C2=O)c1 (configuration not stated) | 8.27%
74 | COc1ccc(-c2csc(Cc3nc(O)cs3)n2)cc1 | 13%
75 | Cn1c(=O)c(C(=O)Nc2ncccn2)c(O)c2ccccc21 | 1.18%
76 | NC(=O)c1ccsc1NC(=O)c1ccco1 | 3.89%
77 | CCN(CC)S(=O)(=O)c1ccc(N2CCOCC2)c(NC(=O)C2COc3ccccc3O2)c1 (configuration not stated) | 1.62%
78 | COC(=O)CCCC1=CC2=CC(=O)C(C)(OC(=O)c3cccs3)C(=O)C2=CN1c1cccc(C#N)c1 (configuration not stated) | 7.86%
79 | O=C1N[C@H](Cc2c[nH]c3ccccc23)COC(=O)[C@H](Cc2ccc(F)cc2)C/C=C\C[C@H]1CC(=O)N(CCO)Cc1ccccc1 | 21.3%
80 | COc1cccc(/C=N/NC(=O)c2[nH]nc3c2CCc2ccccc2-3)c1O | 43.7% (active)
81 | O=C(CCCN1C(=O)/C(=C/c2ccco2)SC1=S)Nc1ccccc1 | 25.9% (active)
82 | Cc1ccc(NC(=O)Cc2nc(COC(=O)C(C)NS(=O)(=O)c3ccc(C)cc3)cs2)cc1 (configuration not stated) | 32.8% (active)
83 | Cc1cc(C)c(C2C3=C(Nc4c2c(C)nn4-c2ccccn2)c2ccccc2C3=O)c(C)c1 (configuration not stated) | -8.35%
84 | CC1(c2ccc3ccccc3c2)NC(=O)N(CC(N)=O)C1=O (configuration not stated) | 1.23%
85 | COc1ccc(OC)c(-c2csc(NC(=O)COC(=O)C3CC3)n2)c1 | 5.42%
86 | CCCCc1nc(NCCN)c(C#N)c2c1CSC(C)(C)C2 | 4.91%
87 | CC(=O)Nc1ccc(S(=O)(=O)Nc2ccc(N3CCCCC3)cc2)cc1 | 27.6% (active)
88 | C/C(=N\NC(=O)COc1ccc(C)cc1[N+](=O)[O-])c1ccc2c(c1)OCCO2 | 4.11%
89 | N#Cc1c(N2CCCCC2)nc(N)c2c(N)nc(SCC(=O)O)cc12 | 27.8% (active)
90 | CCOc1ccc(N/C(N)=N/c2nc(C)c(C)c(=O)[nH]2)cc1 | 5.08%
91 | COc1ccc(C(=O)/C=C/c2ccc(OC3CSC3)cc2)cc1 | 1.34%
92 | COc1ccc(N2CC(NS(=O)(=O)c3ccc4ccccc4c3)CC2=O)cc1 (configuration not stated) | 4.81%
